Reference: the supplement of paper PMC11417369
Over roughly 25,000 sequences, “ln(normalized median fluorescence intensity)” has its median near 9.3; the highest 2% begin near 10. Shown is part of a subset that was picked to be rich in the highest values.

Tested on: PF3D7_0420300 AP2 domain 1 (GST-tagged)
Experiment: gcPBM binding intensity (ln(normalized median fluorescence intensity)); higher = stronger DNA binding
Method in brief: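 For binding intensity, the highest Masliner-normalised natural-log median intensity across replicate spots of either probe orientation was taken. Protein bound to the array was stained with Alexa488 anti-GST antibody and scanned at 488 nm. The protein, GST-tagged P. falciparum DNA-binding domains from E. coli at about 25 μg on average, had been applied for 1 h to an Agilent 4 × 180k array of primer-extended double-stranded 36-bp intergenic genomic probes and negative controls.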

Sequence	gcPBM binding intensity (ln)
AAAATTCATATATACACACACGCACATATATATATA [CACACA_site90]	9.85
ATAAAATTTATATAAGCACACAAATATATATTTATA [CACACA_site9083]	9.29
AAAGACGTTTATAAATGTACATACACTTTAAAAGTT [XGTACX_site8753]	9.08
AATATAAAAATGTTTACACACACACGGAAATATATT [CACACA_site7226]	10.1
CACAAAAATAAATATAAACACACAATAAATAAATAA [CACACA_site8197]	9.75
AGAGATATAAGAAAAGCACACACACCCAAAAAAAAA [CACACA_site8917]	9.92
ATGTGTATAATTAAATGTACATATATATATATATAT [XGTACX_site829]	9.52
ATACATATATACATATGTACATATATATATATATAT [XGTACX_site8206]	9.3
TATTACTTGATATATACACACATATAACATAAATGC [CACACA_site7783]	9.45
AGAAAAAACAAAAGAGAAATGAAAAAAAAAAAAAAA [XGTACX_negctrl_site482]	8.87
TATATATACAGACACATACACACAAATAAAAAAACA [CACACA_site3413]	10.1
CTTGTATATAAACACACACACACTTTCTTTTTTTAA [CACACA_site8602]	9.91
AAATTTGGTGAAGGATGTACTTTACCTAATACTTGT [XGTACX_site4825]	9.21
AATACACGCAGACACACACACAAAAAAAAAAAAAAA [CACACA_site6384]	9.61
TACACAAAAATAAACACACACACATATAAATAAATA [CACACA_site6599]	10.2
CACAGACACGGACACACACACACACCCACATATATA [CACACA_site4355]	10.3
TACTTACCAAAATACACACACACACTAGATATATAA [CACACA_site5096]	10.3
CTTATATATTGCCCTTCACACACACCCATATATATA [CACACA_site8795]	10.1
TTTTTTTATAAAAATGAACACACACCGATATATATA [CACACA_site9161]	9.63
TTACAAATAATTTGTTGTACGCTTTTTTTCTTTTTT [XGTACX_site7199]	9.48
AAAAAAAAAAAAGAAACACACACATATATATATATA [CACACA_site8525]	9.69
AAAAAAAAAAAACACACACACATATATATATATATA [CACACA_site732]	9.75
ATATAAGTATATCTATGTACATACAATATAAATGTA [XGTACX_site2153]	9.09

Sequence	gcPBM binding intensity (ln)
CATATACATCCACATACACACATACACCCATACACA [CACACA_site5038]	9.74
GTGTCAAATTTTATAACACACAAAAGGTTATATAAG [CACACA_site7839]	9.28
TTTGTTATGGTTTTCTCACACATATATATATATATA [CACACA_site4617]	9.5
ATATATATATAGTGCACACTTAAGAATATAAAGAGG [CACACA_site1151]	9.45
TAAGGATAAATAAAATGAAATGAAATAAATAAATGA [XGTACX_negctrl_site539]	9.24
TCTTTTTAGATATATACACACCGTGTCTACCTATAC [CACACA_site7551]	9.41
TTTTACAAATATTACTGTACACATTTTCATATAATT [XGTACX_site17]	9.49
AGGATACACGGACACACACACATATATATATATATA [CACACA_site4654]	9.9
TATACACATAGACACACACACAAAAAAAAAAAAAAA [CACACA_site6338]	9.73
ATTATAACACCTCCCCCCCTTTTTTTATGAAGACCA [CACACA_negctrl_site1043]	10.4
TTTTTTATTTTGTGCACACACATAAAAATATATATA [CACACA_site761]	9.5
ATATATGGGGCGCAGGAAAAGAGTTTTGGAAATAAA [CACACA_negctrl_site1265]	9.2
GCCTATATGTTTAGTTGTACTCCTAATATTATTTGT [XGTACX_site6060]	9.75
GGCATACACGGACACACACACACACCGACATATATA [CACACA_site4493]	10.3
ATTATGAAATATCGTGCACACACGAATAATATAAGA [CACACA_site1294]	9.42
ATTTCACAGAGACACACACACAATATATTTCCTTTT [CACACA_site7773]	9.94
AAATATTTTATACTTGCACACAAAATATATTAAAAT [CACACA_site8606]	9.32
TTTATTAAACTTGACACACACACACCCACATATATA [CACACA_site760]	10.2
GCGGCGGTATCATGCACACGTATATATTGTAACAGT [CACACA_site4958]	9.27
TTATACTTTGGGTGGTGTACTATATTATGCTTATAA [XGTACX_site1106]	9.51
TAATATTTTATTTTTGTTGTGGATCCAAAAAAAAAA [CACACA_negctrl_site846]	8.76
TTTTATGATAATTTTGCACACACTTAGGAAAAATTA [CACACA_site1556]	9.31
CATACAGACGAACACACACACATATAAATATAAATA [CACACA_site6443]	9.91

Sequence	gcPBM binding intensity (ln)
TTTTTTTTTTTTGTCACACATATGGAATATATCTAT [CACACA_site5899]	9.26
AATAAATATAAATACACACCCATATATATATATATA [CACACA_site5436]	9.45
AATATAAAAAATAATACACACACATGGCGACAAAAT [CACACA_site8765]	10.2
ATCAAAAGAAAACACACACACATACATATATATATA [CACACA_site3795]	10.1
TATAATATATATGTAACACACAAAAGTTATATACTT [CACACA_site2868]	9.37
CCCATGCATTTTTGCACACACATATATTTATAAATA [CACACA_site6785]	9.58
TATAAGCTTTCAATGTGTACATATTATTTTATTATT [XGTACX_site3988]	9.44
ATTCATTCATATGTTACACACACACCGACACATAAA [CACACA_site5749]	10
TATATATTATAAAAGAGTACAGAAAGAAAAAAAAAT [XGTACX_site8305]	9.54
TACGCTCCCAGACACACACACACACCGATATAATAT [CACACA_site8098]	10.3
TAAATTAAAAGACACACACACAAAAAAAAAAAAAAA [CACACA_site7131]	9.66
TTGTTCCACAAAAATTTAGTCAAAAAAAAATAAAAA [TGCATGCA_negctrl_site546]	8.79
TTTTTATATTTTATTAGTACTTATTATATATATAAT [XGTACX_site4900]	9.26
ACAATAAACATATATACACACACAAAAAAAAAAACA [CACACA_site8033]	10.3
TTCATTCATTTTATTACACACAAAAAAAAAAAAAAA [CACACA_site3680]	9.07
AAAAAAAAAAAACACACACACAATAGTATATAAATC [CACACA_site956]	10.3
TGTTTGTAATTATGTATGCACTTTTTTGTATGTGTG [GTGCAC_site9668]	9.58
TTAAAATGTTGTAACGTGCACATTTTGTGGAAATCA [GTGCAC_site9559]	9.07
TTAAAATATACATAAACACACACAAAACGTTTAAGA [CACACA_site8267]	9.9
CATACATACAAACACACACACACACCCATATATATA [CACACA_site2918]	10.4
TATATATTGCCCTTCACACACACACCCATATATATA [CACACA_site2493]	10.2
CAAAAGGATATGCACACACACACACGGATATTTATA [CACACA_site7099]	10.2
AAAAAATACAAACACACACACACACCCATATATATA [CACACA_site3560]	10.2

Sequence	gcPBM binding intensity (ln)
CCATAAAAAGGATACACACACACACGCACATATATA [CACACA_site6550]	10.2
TAAACAGACATACATACACACATACATACAGACATA [CACACA_site6997]	9.88
TAATTATGCAGACACACACACACACGCAACTAAAAA [CACACA_site7253]	10.1
TACATAAATTAAAACACACACACACCCAAAAAAAAA [CACACA_site2261]	10.1
AAAAAAAATAAACACACACACATACCCATAAATATA [CACACA_site5980]	10.1
CTTAAAGGGAAAAATACACACATATAAATATTATGT [CACACA_site2225]	9.47
TATATACATACATATACACACATATATATATATATA [CACACA_site401]	9.44
ATTCTACACCCACATACACACATATATATATATATA [CACACA_site3426]	9.84
TCTTATAAACTCTGCACACATAATATATTAAATGAG [CACACA_site1936]	9.31
ACCTATATAAATTATACACACAAATATAAATATATA [CACACA_site2843]	9.66
TTCATAAGAAGGAACTGTACATATTTTTCATTTTTT [XGTACX_site6770]	9.15
TGATATTTTATTATTAAAATATATACATATATATAT [CACACA_negctrl_site1456]	9.26
ATTAAATATATTTTGCGTACACAAAAAAATACGTTC [XGTACX_site3862]	9.15
AAAAAAAAAAATATCACACACACATAAATATAAACC [CACACA_site2278]	10.2
CAGACGCACGTATTTGCACACATTGCCACGTAATTA [CACACA_site3349]	9.42
AACTTTTAGAAGAACACACACATATAGATTATGACC [CACACA_site6256]	9.86
AAAAAAATAACAAAAGTGCATTTTTATGAGTTATCT	9.2
TTAAATATAAAAAGTAGTACATTTATATTTACCATA [XGTACX_site2962]	8.96
TGTATCCACATATGTACACACATATATCTGTATATG [CACACA_site5668]	9.51
TTTTATATATATTATACACACAAGGAAAAAAAAAAA [CACACA_site3677]	9.53
